FLuc counter = qHTS profiling assay for firefly luciferase inhibitor/activator using purifed enzyme and Km concentrations of substrates (counterscreen for miR-21 project) | Luciferin 4-monooxygenase (Photinus pyralis), P08659 | purified FLuc, Km substrates, luminescence inhibition | Potency, µM (doses to about 57.5 µM), actives largely listed as inhibitors | 6.9% of 360,000 active | AID 588342, 2011; note: nearly all actives have a fitted effect of over 55% in size
Target sequence (P08659 whole entry, looked up): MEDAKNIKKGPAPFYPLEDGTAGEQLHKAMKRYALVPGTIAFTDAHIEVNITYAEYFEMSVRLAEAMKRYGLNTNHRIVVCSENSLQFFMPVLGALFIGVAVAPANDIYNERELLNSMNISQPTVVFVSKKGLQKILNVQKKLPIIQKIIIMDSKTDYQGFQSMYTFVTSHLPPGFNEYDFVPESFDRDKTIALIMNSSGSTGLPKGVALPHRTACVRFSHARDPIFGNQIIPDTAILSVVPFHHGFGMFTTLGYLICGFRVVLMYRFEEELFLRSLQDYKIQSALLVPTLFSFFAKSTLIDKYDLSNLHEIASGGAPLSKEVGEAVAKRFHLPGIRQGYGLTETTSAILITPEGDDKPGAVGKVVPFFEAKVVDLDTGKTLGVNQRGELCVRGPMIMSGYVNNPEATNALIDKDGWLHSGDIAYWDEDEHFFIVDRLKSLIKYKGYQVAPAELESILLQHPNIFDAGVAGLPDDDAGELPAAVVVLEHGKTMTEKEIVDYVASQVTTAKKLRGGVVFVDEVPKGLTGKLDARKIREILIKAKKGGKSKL
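Purified P. pyralis luciferase (10nM final) with 10uM D-luciferin and 10uM ATP (Km levels) in 50mM Tris acetate pH 7.5, 10mM Mg acetate, 0.01% Tween-20, 0.05% BSA; qHTS 6-point titration, ~60 µM downward; luminescence read.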
Rab9 prom act = qHTS Assay for Rab9 Promoter Activators. Huh7 Rab9 promoter-luciferase reporter, luminescence, 24 h. Potency, µM (top dose mostly 9.22 µM), most hits filed as activators. 2.8% of 320,000 active; note: nearly all actives have a fitted effect of over 60% in size
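Luciferase signal after 10 min detection reagent at ambient indicates Rab9 promoter upregulation; stably transfected Huh7 cells were treated 24 h with compound in DMSO at 37 °C, 5% CO2.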
SMN2 splice enh = qHTS Assay for Enhancers of SMN2 Splice Variant Expression; HEK293 SMN2-luciferase splicing reporter, luminescence, 30-36 h; Potency, µM (series often up to 46.1 µM), hits mostly activators; 2.8% of 210,000 active; note: nearly all actives have a fitted effect of over 55% in size
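qHTS luciferase splicing reporter: luminescence rises when SMN2 exon 7 is included in transfected HEK293 cells. Compound exposure lasted 30-36 h at 37C, with 4.5 mM final sodium butyrate as control, followed by a ONE-Glo read.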
ELG1 genotox = qHTS screen for small molecules that induce genotoxicity in human embryonic kidney (HEK293T) cells expressing luciferase-tagged ELG1; 1.3% of 330,000 active; Potency, µM (highest dose often 46 µM), actives largely listed as activators; HEK293T ELG1-luciferase reporter, luminescence, 16 h; AID 504466, 2011; note: nearly all actives have a fitted effect of over 60% in size
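Luminescence read-out: rising ELG1-luciferase signal, reflecting elevated ELG1 protein under genetic stress, flags genotoxic compounds. Cells were treated for 16 hr at 37 °C before ONE-Glo detection.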
NPC1 promoter act = qHTS Assay for NPC1 Promoter Activators; Huh7 NPC1 promoter luciferase reporter, 24 h; Potency, µM (doses to about 9.22 µM), actives largely listed as activators; 2.4% of 320,000 active; note: nearly all actives have a fitted effect of over 60% in size
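Readout is luciferase luminescence, reflecting NPC1 promoter activation in stably transfected Huh7 cells after 24 h compound exposure at 37 °C in reduced-serum medium with 10% FBS.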
Hits are given with their value; - = inactive; ? = inconclusive; . = no result shown; ! = not confirmed by another sample; [ ] = remark or other dose. Rows were chosen to be rich in hits. Some 7.4% of all compounds tested hit in one or more screens of this group. Calls come from the whole dose curve; as a rule, active = well fitted curve in the direction sought with a large enough effect; inconclusive = small, poorly fitted or top-dose-only effect, or another doubt; inactive = no such curve, though single readings can be large; an effect the other way counts as inactive or inconclusive.

SMILES	FLuc counter	Rab9 prom act	SMN2 splice enh	ELG1 genotox	NPC1 promoter act
CC(C)(C)c1cc(N2CCOCC2)n2ncc(-c3ccc(Cl)cc3)c2n1	?	-	.	-	-
Cc1ccc(OCC(=O)Nc2cc3nn(-c4ccccc4)nc3cc2C)cc1	-	.	-	.	.
COc1ccc(NC(=O)c2c(C)oc3ccc(O)c(CN4CCCCCC4)c23)cc1Cl	-	.	-	.	.
CCN1CCN(c2ncnc3c2cnn3-c2ccccc2)CC1	24µM	-	-	?	?
COc1ccc(OCc2cc(C(=O)N3CCCC(CO)C3)no2)c2ccccc12 (stereo not drawn)	8.5µM	4µM	.	?	4µM
Cc1ccc(F)c(CNC(=O)C2CCC(=O)N(Cc3ccccn3)C2)c1F (stereo not drawn)	-	-	.	-	-
COc1ccccc1OCCNC(=O)Nc1ccc(Br)cc1	-	-	-	-	-
CCOc1ccc(CNC(=O)c2ccc(NC(=O)C3=CSCCO3)cc2)cc1	-	-	.	-[9.26 µM]	-
Cc1csc(NC(=O)c2ccc(C)o2)n1	15µM	3.5µM	.	?	?
CNC(C)C(=O)NC(C(=O)N1CCCC1C(=O)Nc1ccc2ncccc2c1)C(C)C (stereo not drawn)	-	-	.	-	-
O=C(NCCN1CCCCC1)c1ccc(Cn2c(SCc3ccc(F)cc3)nc3cccnc32)cc1	8.5µM	.	-	.	.
O=c1c2ccccc2cnn1CCOc1ccccc1	0.3µM	0.1µM	.	?	0.089µM
COc1ccccc1NC(=O)c1ccc(-c2ccccc2[N+](=O)[O-])o1	10.7µM	?	-	-	?
O=C1C(c2ccncc2)=C(O)c2ccccc21	2.13µM	4.47µM	3.16µM	?	0.708µM
CC(=O)Nc1cc(C(=O)OCC(=O)c2ccc(Cl)cc2Cl)ccc1C	2.4µM	-	-	-	-
COc1ccc(-n2nc(C(=O)NCCCN3CCOCC3)c3ccccc3c2=O)c(OC)c1	-	-	.	-	-
Cc1cc(N2CCOCC2)ccc1/C=C\[N+](=O)[O-]	23.9µM	-	?	-	-
CCN(CC)c1cc2c(cc1F)c(=O)c(S(=O)(=O)c1cc(C)ccc1C)cn2Cc1ccccc1	-	.	.	.	.
O=C(COc1ccc(Br)cc1Cl)NNC(=O)c1ccccc1	.	-	.	-	-
COCCCn1c(=N)c(C(=O)NCC2CCCO2)cc2c(=O)n3cc(C)ccc3nc21 (stereo not drawn)	-	.	-	.	.
Cc1cc(O)ccc1Nc1nc(-c2cccs2)cs1	0.54µM	?	?	3.3µM	?
O=C(NC1CCCC1)c1cc2ccccc2o1	?	?	.	?	-
Cc1cccc(-c2nc(C#N)c(N3CCC(C)CC3)o2)c1	-	-	.	-	-
COc1ccccc1-c1noc(CCC(=O)Nc2ccc(C)cc2C)n1	-	.	-	.	.
Clc1cccc(/C=N/Nc2ncnc3ccccc23)c1	4.8µM	4µM	?	?	?
SMILES	FLuc counter	Rab9 prom act	SMN2 splice enh	ELG1 genotox	NPC1 promoter act
Cc1ccc(-c2cc(-c3n[nH]c(=S)n3C)c3ccccc3n2)cc1	10.7µM	-	-	-	-
COc1cc2nc(Nc3cccc(C)c3)nc(N)c2cc1OC	5.4µM	.	-	.	.
FC(F)C(F)(F)C1=CC(c2ccccc2)=NCCN1	-	-	-	-	-
CC(C)(C)c1ccc(C(=O)Nc2ccc(Oc3cccnc3)nc2)cc1	8.5µM	-	.	-	-
COc1ccc(C2CC2/C(C)=N/OC(=O)c2cccs2)cc1 (stereo not drawn)	23.9µM	-	-	-	-
Fc1cccc2sc(Nc3nnc(-c4ccco4)o3)nc12	11µM	2.5µM	3.5µM	2.6µM	4µM
CCOC(=O)c1c(NC(=O)CSc2cn(CCNC(=O)c3ccccc3F)c3ccccc23)sc2c1CCCC2	-	.	-	.	.
Cc1nc2oc3ccc(Cl)cc3c(=O)c2cc1C(=O)O	24µM	?	.	-	?
O=C(N/N=C/c1c[nH]c2ccc(Br)cc12)c1ccccn1	?	-	-	-	-
O=C(NNC(=O)c1ccc2c(=O)n3c(nc2c1)CCC3)c1cccc(Cl)c1	-	-	.	-	-
COc1ccc(C(=O)Nc2ccc(C(=O)NCCc3ccc(OC)c(OC)c3)cc2)cc1	-	-	.	?	-
O=C(Nc1ccccc1)c1ccc(-c2ccc(Br)cc2)o1	6.01µM	-	?	?	-
CC(C)(C)c1ccc(/C=C/C(=O)Nc2ccncc2)cc1	4.8µM	-	-	-	-
Brc1ccccc1/C=N/Nc1ccc2ccccc2n1	2.1µM	4.5µM	7.9µM	?	3.5µM
CCCOc1cccc(C(=O)Nc2cc(-c3ccccc3)no2)c1	6µM	.	14µM	.	.
O=C(NCCN1CCc2ccccc2C1)Nc1ccc(F)cc1	-	-	-	-	-
CCOC(=O)C1=C(CS(=O)(=O)c2ccc(F)cc2)NC(=O)NC1c1ccc(O)c(O)c1 (stereo not drawn)	?	-	.	-	-
O=C1Nc2ccccc2Nc2ncccc21	-	-	?	-	-
Cc1cc2c(=O)oc(-c3ccc(Br)cc3)nc2s1	1.9µM	-	.	?	-
O=C1C2C(C(=O)N1/N=C/c1cccc([N+](=O)[O-])c1)C1C=CC2C12CC2 (stereo not drawn)	7.6µM	?	-	?	?
CCN(C1CCS(=O)(=O)C1)S(=O)(=O)c1ccc(OC)c(OC)c1 (stereo not drawn)	-	-	.	-	-
COc1cccc(/C=N/NC(=O)C(C)n2nc(C)c([N+](=O)[O-])c2C)c1O (stereo not drawn)	7.6µM	-	?	?	-
Cc1cc(OCc2ccc(C(=O)n3cccn3)o2)ccc1Cl	?	?	11.2µM	?	?
Cn1nnnc1SCc1csc(Nc2ccccc2)n1	?	3.98µM	-	?	?
Cc1[nH]c2ccccc2c1N=Nc1c(C)n(C)n(-c2ccccc2)c1=O	-	-	-	-	-
SMILES	FLuc counter	Rab9 prom act	SMN2 splice enh	ELG1 genotox	NPC1 promoter act
Cc1ccc(Cn2c(C)c3cnn(CC(=O)O)c(=O)c3c2C)cc1	-	.	-	.	.
C=CCn1c(O)c(N=NC(=O)c2ccc3c(c2)OCO3)c2ccccc21	3µM	?	-	-	?
O=C(NC(=O)c1ccccc1)NC1(C(F)(F)F)OCCO1	11µM	4µM	16µM	?	2.5µM
Cc1cc(NC(=O)c2ccc3c(c2)OCO3)ccc1NC(=O)c1ccccc1	?	-	.	?	-
COc1cc(C(=O)Nc2cc(C)ccn2)cc(OC)c1OC	-	-	-	-	-
CC(C)c1nn2c(=O)cc(COC(=O)CNC(=O)c3ccccc3Cl)nc2s1	-	.	.	.	.
CC(=O)c1ccc(NC(=S)NNC(=O)c2ccncc2)cc1	19µM	-	-	-	-
Nn1c(Nc2ccccc2)nc2sc3c(c2c1=O)CCC3	9.5µM	-	-	?	-
O=C(Nc1nnc(S(=O)(=O)Nc2ccccc2)s1)c1ccccc1Cl	9.5µM!	-	.	-	-
COc1ccc(CNC(=O)CN(C(=O)CCC(=O)Nc2nccs2)c2ccc3c(c2)OCO3)cc1	-	-	.	-	-
